40 compounds from PubChem BioAssay (NCI) can be followed below.

Molecules are shown by their SMILES. The panel holds about 83,000 compounds, 20% with a hit somewhere; the sample as a whole holds those more often.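 Each cell line was grown in a 96-well plate and treated with one concentration of compound for 48 hours. Values below 10 were considered active.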 Active and inactive are the calls of the source.

The assay relates to NCI-H23 lung. Description: NCI-60 one-dose screen, 48 h (100 = growth as untreated, 0 = no growth, -100 = all killed). Particulars: 10 µM unless noted. On the procedure:
Growth inhibition of the NCI-H23 human Non-Small Cell Lung tumor cell line is measured as a screen for anti-cancer activity. Cells are grown in 96 well plates and exposed to the test compound for 48 hours. Compounds are tested at a single concentration, which is 10^-5 M for most compounds. The reported endpoint is percent growth (GI% or GIPRCNT), where numbers from 0 - 100% represent growth inhibition, and numbers from -100% - 0 represent cell death. For example, a value of 40 represents 60% growth inhibition. A value of 0 means no net growth occurred over the course of the experiment. A value of -40 indicates 40% of cells at the beginning of the experiment died by the end of the experiment. A value of -100 means all cells are dead at the end of the experiment.
NCI-60 Human Tumor Cell Lines Screen was performed using the standard one-dose NCI protocol, which is described in more detail at https://dtp.cancer.gov/discovery_development/nci-60/default.htm.
Compounds with GIPRCNT values below 10 were considered active. Activity score was based on GIPRCNT using the following formula: […]
Score is 0 for GIPRCNT values of 100 or above, 50 for GIPRCNT values of 0, and 100 for GIPRCNT values of -100.
`COc1ccc(S(=O)(=O)ON=C2C=C(C)C(=O)C(C)=C2)cc1`: the growth was 98.2% (inactive). Regarding `COc1cc(-c2nc3ccccc3o2)cc(CN2CCN(c3ccccc3)CC2)c1O`, the growth was 37.8% (inactive). Turning to `O=C1CCC(N2C(=O)c3cccc(NCCOCCOCCNC(=O)c4cc5c(o4)C(=O)c4ccccc4C5=O)c3C2=O)C(=O)N1` (stereo not given), the growth is -53.9% (active).

On to `Clc1nc(-c2ccccn2)nc2sc3c(c12)CCCCCC3`, for which the growth is 82.4% (inactive). As to `COC(=O)c1c2c(c(C)[n+]([O-])c1C)C(=O)C=C(NCc1ccc(Cl)cc1)C2=O`, the growth is -35.7% (active). With `Cc1c(C(=O)Nc2nc(-c3ccccc3)cs2)nnn1-c1ccccc1Br` the figure was 28.7% [50 µM] (inactive). Regarding `Fc1ccccc1Nc1ccc2nnc(-c3ccncc3)n2n1`, the growth is 93.1% (inactive). In the case of `COc1cc(/C=C2\C(=O)N(c3c(Cl)cccc3Cl)c3ccccc32)cc(OC)c1O`, the growth was 48.1% (inactive). For `O=C1/C(=C/c2ccccc2F)CNC/C1=C\c1ccccc1F`, the growth was -48.3% (active). To `COc1cc(/C=C/C(=O)C(=Cc2ccc(F)c(F)c2)C(=O)/C=C/c2ccc(O)c(OC)c2)ccc1O` belongs -24.6% (active); to `O=c1nc(NO)[nH]c(=O)n1Cc1ccc(F)cc1`, 106% (inactive); to `CC[Si](CC)(CC)OC1[C@@H](O[Si](CC)(CC)CC)[C@@H](CNC(=O)NC)O[C@H]1n1cnc2c(NC(=O)Nc3ccccc3)ncnc21` (stereo not given in full), 51.9% (inactive). With `COC(=O)C1C2CC3c4[nH]c5cc(OC)ccc5c4CCN3CC2CC(OC2CCCCO2)C1OC` (stereo not given), the growth is 98.9% (inactive).

With `COc1ccccc1/C=C/C(=O)/C=C/c1ccccc1O`, the growth is -11.3% (active). With `CN1CCN(C)c2cncc(Br)c2C1=O` the figure was 101% (inactive); with `O=c1c2c(=NCCN3CCCC3)cc3c(=O)n(CCCN4CCOCC4)c(=O)c4ccc(c(O)n1CCCN1CCOCC1)c2c4-3`, -49% (active); with `O=C1c2[nH]cc(CN[C@@H]3CCCN3)c2C(=O)c2c1c(O)c1ccccc1c2O`, -53.7% (active). `CCC(=O)Nc1nnc(Cc2ccc(OC)c(OC)c2)s1`: the growth was 60.4% (inactive).

Take `CC1CCCCN1S(=O)(=O)c1ccc(CN=C=S)cc1` (stereo not given): the growth was 97.1% (inactive).

Regarding `C=C1CC[C@@H]2[C@@](C)(CCC[C@]2(C)C(=O)O)[C@@H]1CC[C@H](CO)CCO`, the growth was 102% (inactive).

`COC(=O)[C@@]12CC[C@@H](C)[C@]3(C[C@@H](c4ccoc4)OC3=O)[C@H]1CC[C@@H]1O[C@@]12C`: the growth is 96.1% (inactive). With `CCCOC(=O)c1ccc2c(c1)[N+](=O)C(C(=O)c1ccccc1)=C(C(F)(F)F)[N+]2=O` the figure was -75.6% (active); with `COc1ccc(C2SC(C)C(=O)N2CCc2cccs2)cc1OC` (stereo not given), 76.4% (inactive). As for `c1ccc2cc(-c3n(Cc4ccc5ccccc5n4)c4ccccc4[n+]3Cc3ccc4ccccc4n3)ccc2c1`, the growth is -16.5% (active).

With `CCOC(=O)c1c(-c2cc(OC)c(OC)c(OC)c2)csc1N`, the growth was 92.9% (inactive). With `COC(=O)c1c2c(c(C)[n+]([O-])c1C)C(=O)C=C(NCc1ccc(F)cc1)C2=O`, the growth was -46.2% (active).

In the case of `Cc1ccc(NS(=O)(=O)c2ccc(-c3cnc(C4CC4)o3)cc2)cc1`, the growth was 58.8% (inactive). For the compound `CC(C)(C)[Si](C)(C)OC1[C@@H](COC(=O)NC(=O)CCl)O[C@@H](n2cnc3c(N)ncnc32)[C@H]1O[Si](C)(C)C(C)(C)C` (stereo not given in full), the growth is -45% (active). With `C[C@]1(CO)C[C@@H](O)C[C@]2(C)[C@@H]1CC[C@@]13C[C@@H]4[C@@H](C[C@H]12)[C@]4(C)C3` the figure was 108% (inactive).

With `COc1cc(OCc2cccc(-c3ccc(C(O)c4nccs4)cc3)c2C)cc(OC)c1C=O` (stereo not given), the growth is 42.1% (inactive). With `CC(=O)c1cc(C)c(OC(=O)c2ccccc2)c(C)c1` the figure was 89.8% (inactive); with `O=C(Nc1nc2ccccc2[nH]1)C(=O)Nc1nc2ccccc2[nH]1`, 89.6% (inactive); with `O=C1NC(=O)C(CSc2ccccc2)(c2ccccc2)N1` (stereo not given), 97.7% (inactive). With `CN1CCC(OC2c3ccccc3CCc3ccccc32)CC1` the figure was 94.6% (inactive).

As for `COc1cc(CNCCN2C(=O)c3ccc4c5c(ccc(c35)C2=O)C(=O)N(CCNCc2cc(OC)c(OC)c(OC)c2)C4=O)cc(OC)c1OC`, the growth is -89.3% (active). With `CCCCC1COc2cccc3c(SCC(=O)N(C)c4cccc5ccccc45)cc[n+]1c23` (stereo not given) the figure was 104% (inactive); with `COc1ccc(/C=C2\Oc3cc(C)c(Cl)cc3C2=O)cc1OC`, 103% (inactive). `CCCCOC(=O)C1OC(Oc2ccc3c(C)cc(=O)oc3c2)[C@@H](OC(C)=O)C(OC(C)=O)C1OC(C)=O` (stereo not given in full): the growth is 99.9% (inactive). As for `COc1cc2oc(-c3ccc(O)cc3)cc(=O)c2c(O)c1I`, the growth is 99.6% (inactive).

Turning to `CCOC(=O)n1cc(C2=C(c3cn(C)c4ccccc34)COC2=O)c2ccccc21`, the growth is 30% (inactive).
